In PubChem BioAssay AID485313 (National Center for Advancing Translational Sciences (NCATS), 2010):
The whole screen tested about 320,000 compounds, of which about 7,600 (2.4%) were called active. A call without a number means that no potency is given here. Roughly 3% stayed inconclusive and do not appear here. The call rests on the fitted dose curve; in most records, active means well fitted activation curve with a large enough effect; inconclusive means small, poorly fitted or top-dose-only effect; inactive means no such curve, though single readings can be large or run the other way. This excerpt belongs to a sample that is enriched for actives.

assay: qHTS Assay for NPC1 Promoter Activators; details: Huh7 NPC1 promoter luciferase reporter, 24 h; series mostly up to 9.22 µM; further: nearly all actives have a fitted effect of over 60% in size;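 on activation: reporter is driven by a mutant NPC1 promoter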
In short: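 Compounds in DMSO were transferred onto Huh7 NPC1-luciferase reporter cells pre-incubated 2 h; after 24 h at 37 °C, Amplite reagent was dispensed and luminescence recorded 10 min later.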
Potency means the concentration at half of the fitted maximal effect.

| Structure (SMILES) | Potency |
| --- | --- |
| Cc1ccccc1OCC(=O)Nc1ccc(S(=O)(=O)N2CCOCC2)cc1 | inactive |
| Cc1nn(Cc2ccccc2)c(C)c1CNC(=O)c1ccc(F)c(S(=O)(=O)N2CCOCC2)c1 | inactive |
| COc1cc(F)c(C2=CC(=O)CC(C)(C)C2)cc1F | inactive |
| CCC(=O)Nc1ccc(-c2ccc(N3CCCCC3)nn2)cc1 | 2240 nM (active) |
| COC(=O)CSc1nc2ccccc2c(=O)n1Cc1ccccc1 | inactive |
| CCOc1ccc(NC(=O)CN(C)C(=O)CCSc2ccc(F)cc2)cc1OCC | inactive |
| Cc1ccc(-c2cn3cc([N+](=O)[O-])ccc3n2)cc1 | 501 nM (active) |
| O=C(NCCN1CCOCC1)c1cccc(S(=O)(=O)Nc2ccc(F)cc2)c1 | inactive |
| Cc1cc(C(=O)NNC(=S)Nc2ccccc2C)cs1 | 3160 nM (active) |
| CN1CCN(c2ccc(NC(=O)c3cc(Cl)c4c(c3)OCCO4)cc2)CC1 | inactive |
| C[C@H](NC(=O)c1[nH]cnc1C(=O)Nc1nccs1)c1ccccc1 | inactive |
| CCCCCC(=O)Nc1ccc(-c2cn3cccnc3n2)cc1 | inactive |
| COc1ccc(N=C(C)c2sc3ccccc3c2O)cc1 | 708 nM (active) |
| Cn1c(-c2ccc(C(F)(F)F)cc2)cc2onc(-c3ccccc3)c2c1=O | 398 nM (active) |
| N/C(=N\OC(=O)Cc1ccc([N+](=O)[O-])cc1)c1ccccn1 | inactive |
| O=C(NCCSc1ccccc1)c1ccco1 | 3160 nM (active) |
| O=C(NCCc1ccccc1)c1ccc2c(c1)N(Cc1ccccc1)CCS2 | inactive |
| Cc1ccc(C(=O)Nc2ccc(NC(=O)c3cccs3)cc2)c(C)c1 | inactive |
| CCOc1cc(NC(=O)Nc2ccccc2)c(OCC)cc1NC(=O)CC | inactive |
| COc1ccccc1CNC(=O)COC(=O)c1sc(C)nc1C | inactive |
| Cc1ccccc1C(=O)NC(=S)Nc1ccc(N2CCN(C(=O)c3ccccc3)CC2)cc1 | inactive |
| CN(CC(=O)NC(=O)Nc1ccccc1F)Cc1ccccc1 | inactive |
| COc1nc(N(C)C)nc(N2CC(=O)N(CCNS(=O)(=O)c3ccc(C)cc3)C2=N)n1 | inactive |
| CC(C)(C)C(=O)CSc1ccc(S(=O)(=O)N2CCCC2)cn1 | inactive |
| CC(C)n1c(=O)[nH]c2cc(C(=O)Nc3ccccc3)ccc21 | inactive |
| COc1ccc(/C=C2\CCc3ccccc3C2=O)c(OC)c1OC | inactive |

| Structure (SMILES) | Potency |
| --- | --- |
| CCCCOC(=O)c1[nH]c(C)c(C(=O)OC)c1C | 2820 nM (active) |
| Cc1c(N=Nc2ccc(N(C)C)cc2)c(=O)n(-c2ccccc2)n1C | 3550 nM (active) |
| O=C(CN1CCN(S(=O)(=O)c2cccc(Cl)c2)CC1)N1CCCCC1 | inactive |
| Cc1ccc(C(=O)O/N=C(\N)c2ccccn2)cc1Cl | 1580 nM (active) |
| O=C(Nc1ccccc1)c1ccc(NC(=O)c2cccs2)cc1 | inactive |
| CN(Cc1ccccc1)S(=O)(=O)c1nnc(NC(=O)c2ccccc2F)s1 | inactive |
| Cc1cccc(-c2noc(CCC(=O)NC3CCCC3)n2)c1 | inactive |
| O=C(Cn1nnc(-c2ccccc2)n1)NC(=O)NC1CCCC1 | inactive |
| CC(=O)c1sc(NC(=O)c2ccc(C)cc2)nc1C | 1580 nM (active) |
| COc1ccc(-c2cn3ccsc3n2)cc1 | 1580 nM (active) |
| CCOc1ccccc1-c1cc(C(=O)N2CCOCC2)c2ccccc2n1 | inactive |
| CCN(C(=O)CSc1ncnc2c1cnn2-c1ccccc1)C1CCS(=O)(=O)C1 (stereo not drawn) | inactive |
| CCC(C)NC(=O)c1ccc(NC(=O)CC2SC(N3CCCCC3)=NC2=O)cc1 (stereo not drawn) | inactive |
| O=C(Nc1cccc(NC(=O)c2cccc(F)c2)c1)c1ccccc1 | inactive |
| Cc1nnc(NC(=O)c2ccc3nccnc3c2)s1 | inactive |
| O=C(Nc1ccc(NC(=O)c2cccs2)cc1)c1ccc2ccccc2c1 | inactive |
| O=C(NC(=S)NC1CCCCC1)c1ccc(Cl)cc1 | inactive |
| Cc1ccc(F)cc1NC(=O)c1ccc2c(c1)OCO2 | inactive |
| CC(=O)c1sc(NC(=O)CCN2C(=O)C3CC=CCC3C2=O)nc1-c1ccccc1 (stereo not drawn) | inactive |
| CCCNC(=O)CCc1c(C)nc2c(c(C)nn2-c2ccc(C)cc2)c1C | inactive |
| CCCN(CC1CC1)C(=S)NC(=O)c1ccccc1Br | inactive |
| Cc1cc(C)cc(NS(=O)(=O)c2ccc(F)cc2)c1 | inactive |
| CCOC(=O)CSc1nnc(NC(=O)c2cccc(S(=O)(=O)N3CCCC3)c2)s1 | inactive |
| O=C(CCc1nc(-c2ccccc2)no1)Nc1cccc(C(=O)NC2CC2)c1 | inactive |
| O=C(CSc1nnc(-c2ccco2)n1CC1CCCO1)c1ccccc1 (stereo not drawn) | inactive |
| CN(Cc1cccnc1)C(=O)c1cc(COc2ccc3ncccc3c2)on1 | inactive |

| Structure (SMILES) | Potency |
| --- | --- |
| O=C(CSc1nnc(-c2ccc([N+](=O)[O-])cc2)o1)Nc1ccccn1 | 708 nM (active) |
| COc1ccccc1C1=CC(=O)C[C@H](c2ccc(F)cc2)C1 | inactive |
| CCOc1ccc(OCc2cccc(C(=O)N(CC)CC)c2)cc1 | 251 nM (active) |
| CC(C)c1ccc(C(=O)NCCCc2ccccc2)cc1 | 2820 nM (active) |
| Cc1cccc(NC(=O)c2ccc3ccccc3n2)n1 | 3160 nM (active) |
| COC(=O)[C@@H]1CCCN1C(=O)c1cc(COc2cccc3cccnc23)on1 | inactive |
| COc1ccc(CCNC(=O)COC(=O)c2cc(=O)c3ccccc3o2)cc1 | inactive |
| Cc1cc2c(=O)n(C)c(SCC(=O)c3cc4ccccc4o3)nc2s1 | inactive |
| CC(C)c1ccc(S(=O)(=O)N2CCN(C(C)C(=O)NC3CCCC3)CC2)cc1 (stereo not drawn) | inactive |
| CCOC(=O)c1ccccc1NC(=O)COC(=O)C(Cc1c[nH]c2ccccc12)NC(C)=O (stereo not drawn) | inactive |
| CC1(C)O[C@@H]2[C@H](O1)[C@@H](CO)O[C@H]2n1c(N2CCCCC2)nc2c(N)ncnc21 | inactive |
| COc1ccc(NS(=O)(=O)c2cc(NC(=O)COc3ccccc3F)ccc2OC)cc1 | inactive |
| Cc1ccc(NC(=O)C(C)Sc2nnc(C3CC3)n2C2CC2)cc1S(=O)(=O)N1CCOCC1 (stereo not drawn) | inactive |
| CC(C)Cn1c(N)c(C(=O)COC(=O)C2CCCN2C(=O)c2cccs2)c(=O)n(C)c1=O (stereo not drawn) | inactive |
| Cc1ccc(C(=O)NNc2ncnc3ccccc23)cc1 | 3160 nM (active) |
| CC(C)C[C@H](NC(=O)[C@H](O)[C@H](N)Cc1ccccc1)C(=O)O | inactive |
| COc1ccc(NC(=O)CC2SC(N3CCCCC3)=NC2=O)cc1OC (stereo not drawn) | inactive |
| Cc1c(NC(=O)Nc2ccccc2)cccc1[N+](=O)[O-] | inactive |
| CCOC(=O)C1CCN(C(=O)c2cccc(S(=O)(=O)N(CC)c3ccccc3)c2)CC1 | inactive |
| Cc1ccccc1-c1cc(C(=O)NCc2cccs2)n(CC2CC(c3cccnc3)=NO2)n1 (stereo not drawn) | inactive |
| Cc1ccc(NC(=O)CCCNC(=O)c2ccc(Cl)cc2)cc1S(=O)(=O)N1CCOCC1 | inactive |
| CC(C)CC(=O)NC(=S)NCc1ccccc1 | inactive |
| O=C(/C=C/c1ccccc1)Nc1nnc(SCC(=O)c2ccc3ccccc3c2)s1 | inactive |
| Clc1ccc(-n2nnnc2-c2cnc(-c3ccccn3)nc2-c2cccs2)cc1 | inactive |
| CN1C(=O)c2ccc(NC(=O)C3CCCCC3)cc2C1=O | inactive |
| Cc1ccc(NC(=O)NC(=O)c2ccccc2)cc1F | 562 nM (active) |

| Structure (SMILES) | Potency |
| --- | --- |
| O=C(NNC(=O)C1CCC1)c1ccccc1 | inactive |
| O=C(Nc1ccccc1Cl)c1ccc2nsnc2c1 | 2240 nM (active) |
| NC(=O)CSc1nnc(NC(=O)c2ccc(Br)o2)s1 | inactive |
| O=C(Oc1cccc(NC2=NS(=O)(=O)c3ccccc32)c1)c1ccncc1 | inactive |
| CCC(C)NC(=O)CCCc1ccccc1 (stereo not drawn) | inactive |
| Cc1nc2ccc(NC(=O)C(F)(F)F)cc2o1 | inactive |
| COc1ccccc1N1CCN(CC(=O)Nc2ccnn2C2CCCC2)CC1 | inactive |
| Cc1c2cnn(CC(=O)NCCCN3CC(C)CC(C)C3)c(=O)c2c(C)n1Cc1ccc(Cl)cc1 (stereo not drawn) | inactive |
| COc1ccc(-c2cc(C3CCN(c4ncccc4[N+](=O)[O-])CC3)[nH]n2)cc1 | inactive |
| COc1ccccc1N1CCN(/N=C/c2ccc(O)cc2O)CC1 | 2820 nM (active) |
| Cc1cc(N2CCOCC2)nc(-c2ccc(Br)cc2)n1 | inactive |
| N#Cc1cccc(NC(=O)C2CCCN(C(=O)c3ccc(Cl)cc3)C2)c1 (stereo not drawn) | inactive |
| COc1ccc(S(=O)(=O)N2CCC(C(=O)N3CCCC3)CC2)cc1C | inactive |
| O=C(Nc1nnc(SCc2ccc(Cl)cc2Cl)s1)C1COc2ccccc2O1 (stereo not drawn) | inactive |
| Cc1ccc(Nc2ncnc3c2cnn3C)c(C)c1 | inactive |
| Cc1cccc(OCCC(=O)OCc2csc(CC(=O)Nc3ccccc3C)n2)c1 | inactive |
| COc1ccccc1C(=O)NCC(=O)OCC(=O)Nc1nnc(-c2ccccc2)o1 | inactive |
| O=C(c1cnn(-c2ccc(Cl)cc2)c1)c1ccccc1O | 3550 nM (active) |
| COc1ccc(CC(=O)c2ccc(O)cc2O)cc1OC | inactive |
| Cc1[nH][nH]c(=O)c1N=Nc1ccccc1 | inactive |
| COC(=O)C1=C(C)NC(=S)NC1c1ccc(OCC(=O)N2CC(C)OC(C)C2)c(OC)c1 (stereo not drawn) | inactive |
| Cc1ccc(CSc2ccc(S(=O)(=O)N3CCCCC3)cn2)cc1 | inactive |
| O=c1oc2ccc(C#CC3(O)CCCCC3)cc2cc1-n1cc(-c2ccsc2)nn1 | inactive |
| COc1ccc(C(=O)Nc2ccc(N3CCC(C)CC3)cc2)cc1Br | inactive |
| C=CCN1C(=O)c2ccc(C(=O)N3CCC(C(=O)OCC)CC3)cc2C1=O | inactive |
